Sfp PPTase inh – Sfp phosphopantetheinyl transferase inhibition | Q9F4F7 | Biochemical Sfp PPTase activity, qHTS | Potency, µM, most hits filed as inhibitors | hit rate 3.5% among 310,000 | AID 1490;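 further: the enzyme is Sfp with the accession as filed and its product quenches rhodamine fluorescence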
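With Hepes-Na pH 7.6 buffer containing 10 mM MgCl2, Sfp (15 nM) modified BHQ-2-YbbR (12.5 uM) using rhodamine-CoA (5 uM). Two reads 30 minutes apart at 525/598 nm yielded each well's rate.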
12-LOX inh – inhibitors of human 12S-lipoxygenase ALOX12; P18054; purified 12hLO, xylenol orange hydroperoxide absorbance; Potency, µM (doses to about 108 µM), actives largely listed as inhibitors; hit rate 1.1% among 580,000
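Purified human 12hLO at 150 nM in 25 mM Hepes, 0.01% Triton X-100, pH 7.0, preincubated 15 min at room temperature with compound. Reaction started with 40 uM arachidonic acid, 30 min at room temperature. Hydroperoxide measured by Fe-xylenol orange, 573/405 nm absorbance ratio.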
G9a inh – G9a (human) methyltransferase inhibition; Q96KQ7; G9a H3K9 monomethylation, AlphaScreen, 2 h; Potency, µM (series often up to 102 µM), hits mostly inhibitors; hit rate 8.8% among 350,000; further: nearly all actives have a fitted effect of over 75% in size
Target sequence (Q96KQ7 913-1193 limits assumed): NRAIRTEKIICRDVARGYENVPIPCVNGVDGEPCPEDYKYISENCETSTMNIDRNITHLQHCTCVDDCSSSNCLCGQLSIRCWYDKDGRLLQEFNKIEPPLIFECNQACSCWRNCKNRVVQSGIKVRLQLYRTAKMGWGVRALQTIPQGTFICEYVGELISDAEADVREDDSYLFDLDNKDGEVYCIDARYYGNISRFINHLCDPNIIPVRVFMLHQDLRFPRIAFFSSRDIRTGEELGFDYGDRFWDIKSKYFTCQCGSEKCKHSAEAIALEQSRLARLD
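Chemiluminescent proximity detection of H3K9 monomethylation, read after 10 min bead incubation in the dark. Reaction: 20 nM G9a, 500 nM biotin-H3K9 peptide, 20 uM SAM cofactor, 2 h, room temperature, following 15 min enzyme-compound preincubation.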
BAZ2B block – blocks human BAZ2B; Q9UIF8; AlphaScreen BAZ2B-H3K14Ac peptide displacement; Potency, µM (highest dose often 114 µM), usual class: inhibitors; hit rate 4.4% among 360,000; AID 504333; further: nearly all actives have a fitted effect of over 60% in size
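Compounds, titrated to a top concentration of 110 uM, were incubated 30 min at room temperature with preformed BAZ2B/acetyl-K14 H3 peptide complex (50 nM each). Proximity signal was measured by AlphaScreen after 20 min with beads.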
HP1b chromo inh – blocks HP1-beta chromodomain binding to methylated histone tails. P83916. Potency, µM (top dose mostly 114 µM), usual class: inhibitors. AID 540317. AlphaScreen HP1-beta / biotin-H3K9me3 peptide binding. hit rate 0.56% among 390,000; further: nearly all actives have a fitted effect of over 70% in size
Target sequence (P83916 whole entry, looked up): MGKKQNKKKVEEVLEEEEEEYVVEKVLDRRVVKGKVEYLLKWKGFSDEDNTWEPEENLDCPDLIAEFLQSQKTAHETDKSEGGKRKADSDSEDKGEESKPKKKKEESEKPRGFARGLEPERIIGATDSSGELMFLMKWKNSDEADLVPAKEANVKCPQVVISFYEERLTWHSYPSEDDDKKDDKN
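HP1-beta protein (50 nM final) preincubated 30 min at room temperature with biotinylated H3(1-18)K9me3 peptide (50 nM) in PBS pH 7.4, 0.01% Tween-20, then compound added for 30 min. AlphaScreen streptavidin donor/nickel chelate acceptor beads (10 ug/mL final), 30 min dark, luminescence read.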
JMJD2A Tudor – inhibitors of human JMJD2A Tudor domain. AlphaScreen JMJD2A-Tudor / H3K4me3 peptide binding. O75164. hit rate 4.4% among 390,000. Potency, µM (highest dose often 114 µM), usual class: inhibitors; further: nearly all actives have a fitted effect of over 50% in size
A number is an active result; 0 = inactive; ? = inconclusive; - = not tested or not shown; ! = not confirmed by another sample; [ ] = another dose, or the depositor's remark. Rows were chosen to be rich in hits. Some 8.7% of all compounds tested hit in one or more screens of this group. The call rests on the fitted dose curve; in most records, active means well fitted curve in the direction sought with a large enough effect; inconclusive means small, poorly fitted or top-dose-only effect, or another doubt; inactive means no such curve, though single readings can be large; an effect the other way counts as inactive or inconclusive.

SMILES	Sfp PPTase inh	12-LOX inh	G9a inh	BAZ2B block	HP1b chromo inh	JMJD2A Tudor
C/C=C1\C[N@@+]2(C)CC[C@@]34C(=C(C=O)[C@H]1C[C@H]32)Nc1ccccc14	35.5µM	-	?	-	-	-
Cc1cccc(-n2c(O)c(C=Nc3ccc(Br)cn3)c(=O)[nH]c2=O)c1	0	?	-	0	0	10µM
O=C(N/N=C/c1c(O)n(Cc2ccccc2)c(=O)[nH]c1=O)c1ccccc1O	0	?	?	?	0	?
Nc1ccc2c3c(cccc13)CC2	0	0	40µM	?	0	0
Cc1ccc(-n2c(O)c(/C=C/C=Nc3ccccc3)c(=O)[nH]c2=O)cc1	0	?	?	0	0	0
COc1ccccc1N1C(=O)NC(=O)/C(=C\c2cnn(-c3ccccc3)c2)C1=O	31.6µM	?	8.91µM	0	0	?
C=CCn1c(O)c(Cc2ccc(OCC)cc2)c(=O)[nH]c1=O	0	0	0	0	0	31.6µM
c1ccc(C2CN3CCCC3CN2)cc1 (stereo not given)	-	0	-	-	-	-
CN1Cc2ccccc2-n2ccnc2C12CCN(C(=O)C1CCC1)CC2	-	0	-	-	-	-
COc1ccc2c(c1O)-c1cc(O)cc3c1[C@@H](C2)N(C)CC3	0	0	?	-	-	-
N#CCCNCc1cccnc1	-	0	-	-	-	-
COc1ccccc1N1CCN(Cc2cccc(OC)c2O)CC1	0	?	44.7µM	50.1µM	0	?
O=c1[nH]c(=O)n(Cc2ccc(F)cc2)c(O)c1C=NCCN1CCCCC1	0	0	0[12.7 µM]	0	0	0
Cc1ccc(-n2c(O)c(/C=N/c3ncc(Br)cc3Br)c(=O)[nH]c2=O)cc1	0	0	0	?	0	0
O=C(C[n+]1ccccc1)c1ccc(Cl)cc1	0	-	2µM	0	0	?
COc1ccccc1N1C(=O)NC(=O)/C(=C/c2ccc3c4c(cccc24)CC3)C1=O	11.2µM	50.1µM	8.91µM	?	0	?
COc1cc2c(cc1Oc1ccccc1)NC(=O)C21CCN(c2ncc(F)cn2)CC1	-	0	-	-	-	-
CCCCCCC[n+]1ccc(-c2cc[n+](CCCCCCC)cc2)cc1	0	?	4.5µM	79µM	0	?
COc1cc2c(cc1OCc1ccccc1)NC(=O)C21CCN(c2ncc(F)cn2)CC1	-	0	-	-	-	-
C=CCN(C)C(=O)[C@H]1CN2CCC1C[C@@H]2Cn1cc(CSc2ccccc2)nn1 (stereo not given in full)	-	0	-	-	-	-
COC(=O)C1=Nc2ccccc2/C1=C\c1c(O)n(-c2ccc(OC)cc2)c(=O)[nH]c1=O	50.1µM	?	0[12.7 µM]	79.4µM	0	?
N[C@@H](CCl)C(=O)O	-	0	21.2µM	-	0	?
O=C(O)CCCC(=O)N1C[C@@H]2C[C@H](C1)c1ccc(-c3ccc(Cl)cc3)c(=O)n1C2	-	0	-	-	-	-
O=C1NC(=O)N(Cc2ccccc2)C(=O)/C1=C/c1cnn(-c2ccccc2)c1	0	-	5.62µM	?	-	-
COc1ccc(CCNCC2CCCO2)cc1 (stereo not given)	0	0	-	?	?	28.2µM
SMILES	Sfp PPTase inh	12-LOX inh	G9a inh	BAZ2B block	HP1b chromo inh	JMJD2A Tudor
O=C(O)c1ccccc1-c1c2cc(Br)c(=O)cc-2oc2[c]([Hg])c(O)c(Br)cc12	2µM!	-	0.891µM	-	-	-
Cc1ccc(NS(=O)(=O)c2ccc(OCC(=O)N3CCN(C)CC3)cc2)cc1	0	0	-	0	0	0
COc1ccc(C2NCc3ccccc3-n3cccc32)cc1 (stereo not given)	0	0	70.8µM	?	0	?
CC(C)(C)OC(=O)NNC(=S)NC1CCCCC1	0	0	25.1µM	0	0	0
COc1cc(C2NCc3ccccc3-n3cccc32)ccc1O (stereo not given)	0	?	0	0	0	0
Cn1cc(CN2CCN3C(=O)N(Cc4ccccn4)C[C@H]3C2)cn1	-	0	-	-	-	-
CCOC(=O)c1sc(/N=C/c2c(O)n(-c3ccccc3)c(=O)[nH]c2=O)c(C#N)c1C	50µM	0	?	?	?	?
CCCNC(=O)C(C)N1CC=C(c2c[nH]c3ccccc23)CC1 (stereo not given)	-	0	-	-	-	-
COc1cccc([C@H]2CN(C(=O)Cc3cnc[nH]3)[C@@H]3C4CCN(CC4)[C@H]23)c1	-	0	-	-	-	-
C[N+](C)(C)CCOC(=O)CBr	0	?	25.1µM!	0	0	0
Cc1ccc(N/N=C/c2c(O)n(-c3ccccc3)c(=O)[nH]c2=O)cc1	0	?	3.2µM	0	0	0
Cc1ccc(N2C(=O)NC(=O)/C(=C\c3cc(C)n(-c4sc5c(c4C#N)CCCC5)c3C)C2=O)cc1	40µM	35µM	?	?	0	?
Cc1cccc(C(O)(C(=O)NNC(=O)CN2CCN(C)CC2)c2cccc(C)c2)c1	0	0	70.8µM	0	0	0
C=CCn1c(O)c(/C=N/NC(=O)CCCC)c(=O)[nH]c1=S	0	?	0	?	0	79.4µM
CC(C)[C@]12O[C@@H]1[C@@H]1O[C@]13[C@]1(O[C@H]1C[C@@H]1C4=C(CC[C@@]13C)C(=O)OC4)[C@H]2O	-	0	-	-	-	-
COc1ccccc1N1CCN(Cc2ccccc2F)CC1	0	0	0[2.33 µM]	44.7µM	?	6.31µM
O=C1Nc2ccccc2CC12CCN2Cc1ccccn1 (stereo not given)	-	0	-	-	-	-
O=C(C(=O)N1CCc2ccccc2C1)c1cn(CC(=O)N2CCCCC2)c2ccccc12	0	0	40µM	0	0	0
O=C(N/N=C/c1c(O)n(Cc2ccco2)c(=O)[nH]c1=O)c1ccccc1	?	0	-	79.4µM	0	79.4µM
C[Se]C[C@H](N)C(=O)O	-	?	0.631µM	-	-	-
O=C1NC(=O)N(Cc2ccco2)C(=O)/C1=C/c1ccc(-c2cccc([N+](=O)[O-])c2)o1	20µM	-	3.16µM	35.5µM	?	14.1µM
Cc1oc2cc(OC(=O)N(C)C)ccc2c(=O)c1-c1ccccc1	-	0	-	-	-	-
Cc1nn(C)cc1C1SCC(=O)Nc2c1c(C)nn2-c1ccccc1 (stereo not given)	-	0	-	-	-	-
CCC(C)n1c(O)c(C=NC(C)c2ccccc2)c(=O)[nH]c1=S (stereo not given)	0	0	-	0	0	?
Cc1cc(C(C#N)c2ccc(Cl)cc2)c(Cl)cc1NC(=O)c1cc(I)cc(I)c1O (stereo not given)	?	?	14.1µM	44.7µM	0	50.1µM
CC1C(c2ccc(F)cc2)=[N+]([O-])C(C)(C(=O)c2ccccc2)N1O (stereo not given)	-	0	-	-	-	-
COc1ccc(N2C(=O)NC(=O)/C(=C\c3cn(CC(=O)N4CCOCC4)c4ccccc34)C2=O)c(OC)c1	0	0	?	0	0	0
Cc1cc(/C=C2\C(=O)NC(=O)N(c3ccc(Cl)cc3)C2=O)c(C)n1-c1cccc(C(=O)O)c1	0	?	0[2.33 µM]	0	0	?
CCCN(CCC)C1CCc2cccc(O)c2C1 (stereo not given)	?	0	23.8µM!	-	0	0
COc1ccc(OC)c(N2C(=O)NC(=O)C3(Cc4cc(C)ccc4N(C)C3)C2=O)c1 (stereo not given)	0	?	8.91µM	0	0	0
